# Only a selection was taken, and the strongest signals are over-represented in it overall.
# B1: Gal 8 (Homo sapiens) (protein)
# chain: MLSLNNLQNIIYNPVIPYVGTIPDQLDPGTLIVICGHVPSDADRFQVDLQNGSSVKPRADVAFHFNPRFKRAGCIVCNTLINEKWGREEITYDTPFKREKSFEIVIMVLKDKFQVAVNGKHTLLYGHRIGPEKIDTLGIYGKVNIHSIGFSFSSDLQSTQASSLELTEISRENVPKSGTPQLQTVSPSWDLQGHGSETFCSVLWTRVFLEIAFCRPIGLTVASFQSLPFAARLNTPMGPGRTVVVKGEVNANAKSFNVDLLAGKSKDIALHLNPRLNIKAFVRNSFLQESWGEEERNITSFPFSPGMYFEMIIYCDVREFKVAVNGVHSLEYKHRFKELSSIDTLEINGDIHLLEVRSW
# Tests used:
# Test in all cases: glycan array binding signal (z-score within array); higher = stronger binding
# Details in all cases: glycan notation: IUPAC condensed, linker removed
# [1] = target: GalNAc(b1-4)GlcNAc(b1-2)Man(a1-3)[GalNAc(b1-4)GlcNAc(b1-2)Man(a1-6)]Man(b1-4)GlcNAc(b1-4)GlcNAc
# Outline: (§1)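 The binding signal is a Z-score computed within each array. Data were drawn from 3228 arrays in the Consortium for Functional Glycomics database, restricted to those with a known protein sequence. Scores were averaged over arrays of the same protein sequence at different concentrations or buffers, and over linkers, and negative values can be taken as non-binding.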
# [2] = target: GlcNAc(b1-2)[GlcNAc(b1-4)]Man(a1-3)[GlcNAc(b1-2)Man(a1-6)]Man(b1-4)GlcNAc(b1-4)GlcNAc
# Outline: as §1
# GlcNAc(b1-3)Gal(b1-4)Glc = target: GlcNAc(b1-3)Gal(b1-4)Glc
# Outline: as §1
# [3] = target: GlcNAc(b1-3)Gal(b1-4)GlcNAc(b1-3)Gal(b1-4)GlcNAc(b1-2)[GlcNAc(b1-3)Gal(b1-4)GlcNAc(b1-3)Gal(b1-4)GlcNAc(b1-6)]Man(a1-6)[GlcNAc(b1-3)Gal(b1-4)GlcNAc(b1-3)Gal(b1-4)GlcNAc(b1-2)Man(a1-3)]Man(b1-4)GlcNAc(b1-4)[Fuc(a1-6)]GlcNAc
# Outline: as §1
# [4] = target: GlcNAc(b1-3)Gal(b1-4)GlcNAc(b1-3)Gal(b1-4)GlcNAc(b1-3)Gal(b1-4)GlcNAc(b1-2)[GlcNAc(b1-3)Gal(b1-4)GlcNAc(b1-3)Gal(b1-4)GlcNAc(b1-3)Gal(b1-4)GlcNAc(b1-6)]Man(a1-6)[GlcNAc(b1-3)Gal(b1-4)GlcNAc(b1-3)Gal(b1-4)GlcNAc(b1-3)Gal(b1-4)GlcNAc(b1-2)Man(a1-3)]Man(b1-4)GlcNAc(b1-4)[Fuc(a1-6)]GlcNAc
# Outline: as §1
# [5] = target: GlcNAc(b1-3)Gal(b1-4)GlcNAc(b1-3)Gal(b1-4)GlcNAc(b1-3)Gal(b1-4)GlcNAc(b1-3)Gal(b1-4)GlcNAc(b1-2)[GlcNAc(b1-3)Gal(b1-4)GlcNAc(b1-3)Gal(b1-4)GlcNAc(b1-3)Gal(b1-4)GlcNAc(b1-3)Gal(b1-4)GlcNAc(b1-6)]Man(a1-6)[GlcNAc(b1-3)Gal(b1-4)GlcNAc(b1-3)Gal(b1-4)GlcNAc(b1-3)Gal(b1-4)GlcNAc(b1-3)Gal(b1-4)GlcNAc(b1-2)Man(a1-3)]Man(b1-4)GlcNAc(b1-4)[Fuc(a1-6)]GlcNAc
# Outline: as §1
# [6] = target: GlcNAc(b1-3)[GlcNAc(b1-6)]Gal(b1-4)GlcNAc
# Outline: as §1
# [7] = target: GlcNAc(b1-3)[GlcNAc(b1-6)]GlcNAc(b1-4)GlcNAc
# Outline: as §1
# [8] = target: GlcNAc(b1-4)Gal(b1-4)GlcNAc
# Outline: as §1
# [9] = target: GlcNAc(b1-4)GlcNAc(b1-4)GlcNAc(b1-4)GlcNAc(b1-4)GlcNAc(b1-4)GlcNAc
# Outline: as §1
# [10] = target: Man(a1-3)[Man(a1-6)]Man(b1-4)GlcNAc(b1-4)[Fuc(a1-6)]GlcNAc
# Outline: as §1
# [11] = target: Neu5Ac(a2-3)Gal(b1-3)GalNAc(b1-3)Gal(a1-4)Gal(b1-4)Glc
# Outline: as §1
# [12] = target: Neu5Ac(a2-3)Gal(b1-3)GlcNAc(b1-2)Man(a1-3)[Neu5Ac(a2-3)Gal(b1-3)GlcNAc(b1-2)Man(a1-6)]Man(b1-4)GlcNAc(b1-4)GlcNAc
# Outline: as §1
# [13] = target: Neu5Ac(a2-3)Gal(b1-4)GlcNAc(b1-2)[Neu5Ac(a2-3)Gal(b1-4)GlcNAc(b1-4)]Man(a1-3)[GlcNAc(b1-4)][Neu5Ac(a2-3)Gal(b1-4)GlcNAc(b1-4)Man(a1-6)]Man(b1-4)GlcNAc(b1-4)GlcNAc
# Outline: as §1
# [14] = target: Neu5Ac(a2-3)Gal(b1-4)GlcNAc(b1-3)Gal(b1-4)GlcNAc(b1-3)Gal(b1-4)GlcNAc
# Outline: as §1
# [15] = target: Neu5Ac(a2-3)Gal(b1-4)GlcNAc(b1-6)[Gal(b1-3)]GalNAc
# Outline: as §1
# [16] = target: Neu5Ac(a2-6)Gal(b1-4)GlcNAc(b1-2)Man(a1-6)[Man(a1-3)]Man(b1-4)GlcNAc(b1-4)GlcNAc
# Outline: as §1
# [17] = target: Neu5Ac(a2-6)Gal(b1-4)GlcNAc(b1-3)Gal(b1-4)[Fuc(a1-3)]GlcNAc(b1-3)Gal(b1-4)[Fuc(a1-3)]GlcNAc
# Outline: as §1
# [18] = target: Neu5Ac(a2-8)Neu5Ac(a2-3)[Gal(b1-3)GalNAc(b1-4)]Gal(b1-4)Glc
# Outline: as §1
# [19] = target: Neu5Ac(a2-8)Neu5Ac(a2-3)[GalNAc(b1-4)]Gal(b1-4)Glc
# Outline: as §1
# [20] = target: Neu5Ac(a2-8)Neu5Ac(a2-8)Neu5Ac
# Outline: as §1
binder,measurement,setting,value
B1,glycan array binding signal (z-score),[1],-0.353
same,glycan array binding signal (z-score),[2],-0.354
same,glycan array binding signal (z-score),GlcNAc(b1-3)Gal(b1-4)Glc,-0.338
same,glycan array binding signal (z-score),[3],5.71
same,glycan array binding signal (z-score),[4],4.87
same,glycan array binding signal (z-score),[5],6.06
same,glycan array binding signal (z-score),[6],-0.41
same,glycan array binding signal (z-score),[7],-0.727
same,glycan array binding signal (z-score),[8],-0.2
same,glycan array binding signal (z-score),[9],-0.392
same,glycan array binding signal (z-score),[10],-0.357
same,glycan array binding signal (z-score),[11],0.798
same,glycan array binding signal (z-score),[12],-0.328
same,glycan array binding signal (z-score),[13],-0.314
same,glycan array binding signal (z-score),[14],2.12
same,glycan array binding signal (z-score),[15],-0.143
same,glycan array binding signal (z-score),[16],-0.357
same,glycan array binding signal (z-score),[17],-0.378
same,glycan array binding signal (z-score),[18],-0.355
same,glycan array binding signal (z-score),[19],-0.398
same,glycan array binding signal (z-score),[20],-0.396

# — the supplement of paper PMC8728848
